Assay results taken from PubChem BioAssay AID463173 (ICCB-Longwood Screening Facility, Harvard Medical School, 2010).
About 1,700 (3.3%) of roughly 52,000 compounds were called active. The entries come from a sample that favours actives as a whole. Values without a mark were called inactive. No stated cut-off is given here; in the data, active means survival mostly below about 52% (no sharp cut-off); inactive means mostly above about 56%.

Tested on: Wild type
Assay: growth inhibition of S. aureus wild type versus tarO mutant, primary screen, teichoic acid synthesis inhibitors, RN4220, OD600 (AID 463173)
Settings: S. aureus RN4220 wild type/DeltatarO growth, OD600, 18 h, active compounds read low, screened at 18.75 µg/mL (by protocol)

Structure (SMILES)	survival
Cc1cccc(-n2cnc3cc(C(=O)NCc4ccccc4Cl)ccc32)c1	68%
Cc1nn(C(=O)c2ccccc2)c(C)c1Sc1ccc(Cl)cc1	6% (active)
Cc1ccccc1Cn1cc(CCC(=O)NC(C)c2ccccc2)c2ccccc21 (configuration not stated)	84%
O=C(NCc1ccccc1)c1cc(Sc2cccc(Cl)c2)nc2ccccc12	78%
O=C(Nc1ccccc1)C1CCCN1C1CCCCC1 (configuration not stated)	108%
Cc1ccc2[nH]c3c(=O)n(CC(=O)N(CCN(C)C)Cc4ccccc4)ncc3c2c1	99%
CCCN(C(=O)c1cc2c(s1)-c1c(C)cccc1OC2)c1ccc(OCC)cc1	95%
CCc1cccc(NC(=O)c2nc(-c3ccncc3)no2)c1	101%
C=CCn1cc(F)c(=O)n(CC=C)c1=O	109%
CCCCn1c(NCc2cc(Br)ccc2O)nc2ccccc21	69%
Cc1cccc(OC(C)C(=O)N2CCC(c3nc4ccccc4o3)CC2)c1C (configuration not stated)	74%
Cc1ccc(OCCCCn2c(CCNC(=O)C(C)(C)C)nc3ccccc32)cc1	76%
Cc1c(C(=O)NCCc2ccc(Cl)cc2)sc2nc3n(c(=O)c12)CCCC3	78%
O=C(Nc1ccc(F)c(F)c1)c1cc(S(=O)(=O)NC2CCCCCC2)ccc1F	53%
O=C(Nc1cc(-c2nc3ccccc3o2)ccc1Cl)c1cccc2c(Cl)cccc12	64%
COc1ccc(-c2nn3c(-c4ccccc4C)nnc3c3ccccc23)cc1	-3% (active)
Cc1ccc2nc(-c3c[nH]c4ccccc34)c(Nc3ccc(F)cc3)n2c1	72%
COc1ccc(C2=C(Nc3ccc(Br)c(C)c3)c3ccccc3C2=O)cc1	20% (active)
CCn1c2ccccc2c2cc(CN3CCN(Cc4ccco4)CC3)ccc21	104%
CCN(CC)C(=O)c1sc(NC(C)=O)c(C(=O)OC)c1C	108%
CCOC(=O)c1c(Nc2ccc(OCC)cc2)nnc(-c2ccccc2)c1-c1ccccc1	2% (active)
COc1ccc(OC)c(NC(=O)CSC2=Nc3ccccc3C3=NC(CCC(=O)NCc4ccccc4)C(=O)N23)c1 (configuration not stated)	-3% (active)
C#CCn1c(COc2ccccc2C)nc2ccccc21	115%

Structure (SMILES)	survival
Fc1cccc(NCc2cccn2-c2nnc(N3CCOCC3)s2)c1	77%
Cc1ccc(-c2cn3c(n2)sc2cc(C(=O)NCCCN4CCCCC4)ccc23)cc1	-1% (active)
Cc1ccc(CNC(=O)c2ccc3oc(=O)n(Cc4ccccc4)c3c2)cc1	57%
COc1ccc(C)cc1NC(=O)Nc1cccc(OCc2cc(=O)n3ccc(C)cc3n2)c1	73%
CCOC(=O)c1cc(-c2ccccc2)n(CCC(=O)NCCc2ccc(C)cc2)c1C	73%
Cc1cccc(-c2nnc(SCC(=O)OC(C)C)n2C)c1	106%
Cc1nnc(NC(=O)CCCN2C(=O)/C(=C/c3cccs3)SC2=S)s1	107%
Cc1c(Cl)cccc1NC(=O)c1ccc2c(c1)nnn2C1CCCC1	120%
CCOc1ccc(CNC(=O)c2ccc3c(c2)nc2n3CCOC2)cc1OC	1% (active)
CCCN1CCN(C(=O)Cn2ncc3c4ccccc4n(Cc4cccc(Cl)c4)c3c2=O)CC1	80%
S=c1n(-c2ccccc2)cnn1CN1CCCCC1	96%
CC(C)CNS(=O)(=O)c1ccc(S(=O)(=O)N2CCCN(Cc3ccccc3)C2)cc1	97%
CCOc1cccc(C(=O)Nc2ccc(-c3nc4cc(C)cc(C)c4o3)cc2)c1	82%
Cc1ccccc1Cn1c(CN2CCC(C(=O)NCc3ccc(Cl)cc3)CC2)cc2ccccc21	60%
CC(=O)Nc1cc(C(=O)NCc2ccc(C)cc2)ccc1S(=O)(=O)c1ccc(Cl)cc1	85%
COc1cccc(C(=O)N(Cc2nc(-c3ccc(Cl)cc3)no2)C(C)C)c1OC	46%
FC(F)(F)Sc1ccc2noc(-c3ccccc3)c2c1	115%
COc1ccc(CCNC(=O)CCc2c(C)c3cc4c(C)coc4c(C)c3oc2=O)cc1OC	105%
Cc1ccc(O)c(-c2n[nH]c3c2C(c2ccccc2F)N(Cc2ccco2)C3=O)c1 (configuration not stated)	11% (active)
COc1ccccc1CNC(=O)C1CCN(S(=O)(=O)c2cn(C)cn2)CC1	-3% (active)
CC(C)(C)NC(=O)CCSc1nc(-c2ccc3c(c2)OCO3)cc(C(F)(F)F)n1	4% (active)
CCOC(=O)N1CCN(c2ncnc3c2cnn3-c2ccccc2)CC1	112%
O=C(CN1C(=O)C2(SCC(=O)N2c2cccc(F)c2)c2ccccc21)NCc1ccccc1Cl (configuration not stated)	80%

Structure (SMILES)	survival
Cc1ccc(NC(=O)CCn2nc(-c3ccccc3)c3ccccc3c2=O)c(C)c1	75%
Cc1ccc(F)cc1NC(=O)Cn1c(C)cc(C)c(C#N)c1=O	131%
COc1ccc(CNC(=O)c2ccc3nc(CCc4ccccc4)oc3c2)c(OC)c1	131%
CC1=C(C(=O)Nc2cccc(C(F)(F)F)c2)C2(CCCCCC2)OC1=O	0% (active)
O=C(NCCc1ccccc1)c1ccc2c(c1)N(Cc1ccc(F)cc1Cl)C(=O)CS2	67%
Cc1cc(C)cc(NS(=O)(=O)c2ccc3c(c2)OCC(C(=O)N2CCCC2)O3)c1 (configuration not stated)	78%
O=C(CSc1ncc2c(n1)-c1ccccc1N(Cc1ccc(F)cc1)S2(=O)=O)NCc1ccccc1	76%
COc1ccc(-n2c(=O)c3ccccc3n(CC(=O)Nc3ccccc3OC)c2=O)cc1	89%
COc1ccc2c(c1)-c1nc(NC(=O)c3ccccc3F)sc1CC2	-1% (active)
Cc1c(NC(=O)C(C)(C)Oc2ccc(Cl)cc2)cccc1-c1nc2ccccc2o1	1% (active)
CCOc1ccc(-n2c(SCc3ccc(C(=O)OC)o3)nc3c([nH]c4ccccc43)c2=O)cc1	82%
NNC(=O)CCC(=O)Nc1ccccc1	112%
Cc1cc(-c2ccccc2)n2nc(-c3cccc(Br)c3)cc2n1	55%
COc1ccc(CCn2c(=O)[nH]c3cc(C(=O)N4CCN(c5ccccc5)CC4)ccc3c2=O)cc1OC	102%
CCCN(CCC)C(=O)c1cc2c(=O)n3cccc(C)c3nc2s1	80%
CCOC(=O)N1CCC(NC(=O)c2cnn(-c3cccc(Cl)c3C)c2C2CCN(C(=O)OC(C)(C)C)CC2)CC1	-3% (active)
CCC(=O)C1=C(c2cccc([N+](=O)[O-])c2)N(C(=O)CC)n2c(nnc2-c2ccccc2)S1	0% (active)
Cc1csc2nc(COC(=O)c3ccccc3NC(=O)c3ccc(F)cc3)cc(=O)n12	14% (active)
COc1ccc(Nc2ncnc3sc4c(c23)CCCC4)cc1	73%
CC(=O)c1cccc(Nc2ccc3cc(S(=O)(=O)N4CCCC4)ccc3n2)c1	73%
O=C(CSc1nc2c([nH]c3ccccc32)c(=O)n1-c1ccccc1)c1ccccc1	73%
Cn1c(SCC(=O)c2ccc(F)cc2)nnc1-c1ccccc1Br	74%
COC(=O)c1c(NC(=O)c2cc3nc(-c4ccc(OC)cc4)cc(C(F)(F)F)n3n2)sc2c1CCCC2	73%

Structure (SMILES)	survival
Cc1cc(C)n(-c2nc3ccccc3nc2Nc2ccc(Cl)c(Cl)c2)n1	1% (active)
CCC1CN(C(=O)C2CCN(S(=O)(=O)c3c(C)noc3/C=C/c3ccccc3F)CC2)c2cc(Cl)ccc2O1 (configuration not stated)	71%
CCOC(=O)c1cc2oc(C)cc2n1CC(=O)NC1CC1	94%
CCc1ccc2occ(CC(=O)Nc3c(C(=O)c4ccccc4)oc4ccccc34)c2c1	104%
Cc1cc(C)c(NC(=O)c2sc3nc(C)cc(C)c3c2N)c(C)c1	73%
O=S1(=O)c2ccccc2N(Cc2cccc(Cl)c2)c2ccccc21	-2% (active)
Cc1ccc(Nc2nc3ccccc3c3nncn23)cc1C	3% (active)
CCCn1c(N2CCN(Cc3ccc(Cl)cc3)CC2)nc2ccccc21	123%
CCc1ccc(NC(=O)Cn2cnc3sc(C)c(S(=O)(=O)N4CCN(c5ccccc5OC)CC4)c3c2=O)cc1	138%
Cc1ccc(C)c(N2CCN(C(c3ccccc3)c3nnc(-c4ccccc4)o3)CC2)c1 (configuration not stated)	1% (active)
COC(=O)c1c(SC)nc2ccccc2c1OCc1ccc(C)cc1	75%
COc1ccc2c(c1)c1c(c(=O)n(Cc3ccccc3)c(=O)n1CC(=O)NCc1ccc(C)cc1)n2C	82%
CCN(c1ccccc1)S(=O)(=O)c1ccc(-c2cc(C)no2)s1	159%
CCOC(=O)Cn1c(=O)n(CC2CCCO2)c2nc(-c3cccc(C)c3)nc(C(N)=O)c21 (configuration not stated)	55%
CCOC(=O)c1ccc(CNS(=O)(=O)c2c(C)ccc3nsnc23)o1	105%
COc1ccccc1N1CCN(c2ncc3c(n2)CCN(Cc2ccccc2F)C3)CC1	67%
Cc1cccc(C)c1-n1ncc(C(=O)NCCCN2CCCCC2)c1C1CCN(C(=O)OC(C)(C)C)CC1	85%
CC(=O)Nc1ccc(NC(=O)Cn2c(=O)ccc3cc(S(=O)(=O)N4CCC(C)CC4)ccc32)cc1	91%
COc1ccc(CNC(=O)Cc2ccc(NC(=O)N3CCSc4ncccc43)cc2)cc1OC	75%
CC(C)N(Cc1ccccc1)C(=O)Cn1ncc2c3ccccc3n(Cc3ccccc3)c2c1=O	96%
C=CCC1Cc2ccccc2C(CC=C)N1 (configuration not stated)	100%
CC(C)c1ccc(Nc2c(-c3ccsc3)nc3ccc(Cl)cn23)cc1	95%
CCOC(=O)c1cc(-c2ccccc2)n(-c2cccc(C(=O)Nc3cccc(SC)c3)c2)c1C	0% (active)
